A short description of experiment [1]: small molecules captured by biotinylated probe aFSTL3 – biochemical, small-molecule microarray, fluorescence 635/667, stem cell growth factor project, primary screen (AID 1064).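 Also: measures binding of the biotinylated anti-FSTL3 antibody to printed compounds.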 The conditions noted are these: higher = more signal.
A short description of experiment [2]: binders from COS7 lysate, DM2A8 probe, primary screen, torsin A project, cell lysate, small-molecule microarray, fluorescence 635/667 (AID 1065). As to conditions: higher = more signal, COS7 lysate expressing mutant human TOR1A.
Experiment [3] is described as follows: small molecules captured by biotinylated probe aFGF2 – biochemical, small-molecule microarray, fluorescence 635/667, stem cell growth factor project, primary screen (AID 1067).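 Also: measures binding of biotinylated aFGF2 protein to printed compounds on slides; z-score merges feature fluorescence and signal-to-noise across triplicate slides.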 The conditions noted are these: higher = more signal.
Experiment [4] in a line: small molecules captured by biotinylated probe aFGF10 – biochemical, small-molecule microarray, fluorescence 635/667, stem cell growth factor project, primary screen (AID 1071).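 Also: score merges 667 nm spot intensity and signal to noise from triplicate slides.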 The conditions noted are these: higher = more signal.
Experiment [5] concerns the target Neurogenic locus notch homolog protein 2 (Homo sapiens) (UniProt Q04721). As to the kind of experiment: small molecules binding Notch2 protein – biochemical, small-molecule microarray, 635 nm fluorescence, stem cell growth factors, primary screen (AID 1073). As to conditions: higher = more signal.
The target in experiment [6] is Pro-neuregulin-1, membrane-bound isoform (Homo sapiens) (UniProt Q02297). Briefly: small molecules binding neuregulin-1 protein – biochemical, small-molecule microarray, fluorescence 635/667, psychiatric disease protein project, primary screen (AID 1075).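 Also: score combines 667 nm spot fluorescence with signal to noise.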 The conditions noted are these: NRG1 binding, 635 nm fluorescence, higher = more signal.
Experiment [7] relates to Neuregulin-1 EGF-like domain. Briefly: small molecules binding NRG1 EGF domain – biochemical, small-molecule microarray, 635 nm fluorescence, primary screen (AID 1081).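 Also: binding of the protein to compounds printed on small-molecule microarray slides.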 The conditions noted are these: higher = more signal.
A short description of experiment [8]: FRG1 expression reporter modulators in myotubes – cell-based, C2C12 myotubes, firefly/Renilla luciferase, luminescence, FRG1 inhibition for FSHD, primary screen (AID 1084). The conditions noted are these: FRG1 promoter luciferase, higher = more signal, called active from +8 up or from −8 down.
A short description of experiment [9]: small molecules captured by biotinylated probe aFST – biochemical, small-molecule microarray, fluorescence 635/667, stem cell growth factor project, primary screen (AID 1086).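 Also: score merges 667 nm fluorescence with signal-to-noise of each printed compound spot.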 The conditions noted are these: higher = more signal.
The nature of experiment [10]: binders of probe aHhip on microarray, primary screen, stem cell growth factor project, biochemical, small-molecule microarray, fluorescence 635/667 (AID 1087).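 Also: score merges spot fluorescence at 667nm with spot signal to noise ratio.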 As to conditions: higher = more signal.
The subject of experiment [11] is PRMT1 (protein arginine N-methyltransferase 1). Briefly: small molecules binding arginine methyltransferase PRMT1 – biochemical, small-molecule microarray, 635 nm fluorescence, primary screen (AID 1088).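 Also: binding of Prmt1 protein to compounds spotted on small-molecule microarray slides.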 The conditions noted are these: higher = more signal.
Experiment [12] is described as follows: growth effects on S. cerevisiae YJM789 – YJM789 clinical isolate, OD600, 24 h, basal, primary screen (AID 1089).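 Also: growth of clinical yeast isolate S. cerevisiae YJM 789 seeded 1000 cells per well; test concentration not given here.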 As to conditions: higher = more signal, called active from +8 up or from −8 down.
A short description of experiment [13]: S. pombe growth modifiers, basal conditions – strain 972, OD600, 24 h, no modulator, primary screen (AID 1090).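 Also: basal condition with compound alone and no growth modifier present; test concentration not given here.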 The conditions noted are these: S. pombe 972 growth, higher = more signal, called active from +8 up or from −8 down.
Experiment [14] in a line: budding yeast growth modifiers under rapamycin – strain BY4716, OD600, 96 h, primary screen (AID 1091). Also: test concentration not given here. The conditions noted are these: S. cerevisiae BY4716 + rapamycin, higher = more signal, called active from +8 up or from −8 down.
In experiment [15] the target is Torsin-1A-interacting protein 2 (Homo sapiens) (UniProt Q8NFQ8). As to the kind of experiment: small molecules binding lysate-expressed LULL1 – cell lysate, human LULL1 lysate, 635/667 nm fluorescence, primary screen (AID 1092).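 Also: probe is lysate of COS7 cells overexpressing human LULL1; score merges per-feature 667 nm fluorescence with signal-to-noise.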 The conditions noted are these: small-molecule microarray, hLULL1 lysate binding, 635 nm fluorescence; higher = more signal.
The nature of experiment [16]: optical density change of DRC41 E. coli – strain DRC41, OD650, 24 h, E. coli filamentation project, primary screen (AID 1093).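 Also: MC1000 strain lacking acrAB efflux and sulA so SOS filamentation is blocked; test concentration not given here.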 The conditions noted are these: E. coli DRC41 growth, higher = more signal, called active from +8 up or from −8 down.
Experiment [17] in a line: probe aLefty2 binding to arrayed compounds – biochemical, biotinylated probe, 635/667 nm fluorescence, primary screen (AID 1094).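 Also: score merges spot fluorescence near 667 nm with spot signal-to-noise ratio.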 As to conditions: small-molecule microarray, higher = more signal.
Experiment [18] has as its system Noggin (protein binding on small-molecule microarray). As to the kind of experiment: small molecules binding Noggin protein – biochemical, 635/667 nm fluorescence, primary screen (AID 1095).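 Also: score merges 667 nm feature fluorescence with signal to noise over triplicate slides.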 The conditions noted are these: 635 nm fluorescence, higher = more signal.
Experiment [19] addresses Neurogenic locus notch homolog protein 3 (Homo sapiens) (UniProt Q9UM47). As to the kind of experiment: small molecules binding NOTCH3 protein – biochemical, 635/667 nm fluorescence, primary screen (AID 1096). The conditions noted are these: small-molecule microarray, 635 nm fluorescence, higher = more signal.
Experiment [20] in a line: probe aEGFR binding to arrayed compounds – biochemical, biotinylated probe, 635/667 nm fluorescence, primary screen (AID 1097).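 Also: probe is a biotinylated anti-EGFR antibody binding compounds printed on slides; score combines fluorescence near 667 nm and signal to noise of each spot.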 The conditions noted are these: small-molecule microarray, higher = more signal.

The source made the active and inactive calls.

Chain of Neurogenic locus notch homolog protein 2 (Homo sapiens) (Q04721 whole entry, looked up, canonical isoform): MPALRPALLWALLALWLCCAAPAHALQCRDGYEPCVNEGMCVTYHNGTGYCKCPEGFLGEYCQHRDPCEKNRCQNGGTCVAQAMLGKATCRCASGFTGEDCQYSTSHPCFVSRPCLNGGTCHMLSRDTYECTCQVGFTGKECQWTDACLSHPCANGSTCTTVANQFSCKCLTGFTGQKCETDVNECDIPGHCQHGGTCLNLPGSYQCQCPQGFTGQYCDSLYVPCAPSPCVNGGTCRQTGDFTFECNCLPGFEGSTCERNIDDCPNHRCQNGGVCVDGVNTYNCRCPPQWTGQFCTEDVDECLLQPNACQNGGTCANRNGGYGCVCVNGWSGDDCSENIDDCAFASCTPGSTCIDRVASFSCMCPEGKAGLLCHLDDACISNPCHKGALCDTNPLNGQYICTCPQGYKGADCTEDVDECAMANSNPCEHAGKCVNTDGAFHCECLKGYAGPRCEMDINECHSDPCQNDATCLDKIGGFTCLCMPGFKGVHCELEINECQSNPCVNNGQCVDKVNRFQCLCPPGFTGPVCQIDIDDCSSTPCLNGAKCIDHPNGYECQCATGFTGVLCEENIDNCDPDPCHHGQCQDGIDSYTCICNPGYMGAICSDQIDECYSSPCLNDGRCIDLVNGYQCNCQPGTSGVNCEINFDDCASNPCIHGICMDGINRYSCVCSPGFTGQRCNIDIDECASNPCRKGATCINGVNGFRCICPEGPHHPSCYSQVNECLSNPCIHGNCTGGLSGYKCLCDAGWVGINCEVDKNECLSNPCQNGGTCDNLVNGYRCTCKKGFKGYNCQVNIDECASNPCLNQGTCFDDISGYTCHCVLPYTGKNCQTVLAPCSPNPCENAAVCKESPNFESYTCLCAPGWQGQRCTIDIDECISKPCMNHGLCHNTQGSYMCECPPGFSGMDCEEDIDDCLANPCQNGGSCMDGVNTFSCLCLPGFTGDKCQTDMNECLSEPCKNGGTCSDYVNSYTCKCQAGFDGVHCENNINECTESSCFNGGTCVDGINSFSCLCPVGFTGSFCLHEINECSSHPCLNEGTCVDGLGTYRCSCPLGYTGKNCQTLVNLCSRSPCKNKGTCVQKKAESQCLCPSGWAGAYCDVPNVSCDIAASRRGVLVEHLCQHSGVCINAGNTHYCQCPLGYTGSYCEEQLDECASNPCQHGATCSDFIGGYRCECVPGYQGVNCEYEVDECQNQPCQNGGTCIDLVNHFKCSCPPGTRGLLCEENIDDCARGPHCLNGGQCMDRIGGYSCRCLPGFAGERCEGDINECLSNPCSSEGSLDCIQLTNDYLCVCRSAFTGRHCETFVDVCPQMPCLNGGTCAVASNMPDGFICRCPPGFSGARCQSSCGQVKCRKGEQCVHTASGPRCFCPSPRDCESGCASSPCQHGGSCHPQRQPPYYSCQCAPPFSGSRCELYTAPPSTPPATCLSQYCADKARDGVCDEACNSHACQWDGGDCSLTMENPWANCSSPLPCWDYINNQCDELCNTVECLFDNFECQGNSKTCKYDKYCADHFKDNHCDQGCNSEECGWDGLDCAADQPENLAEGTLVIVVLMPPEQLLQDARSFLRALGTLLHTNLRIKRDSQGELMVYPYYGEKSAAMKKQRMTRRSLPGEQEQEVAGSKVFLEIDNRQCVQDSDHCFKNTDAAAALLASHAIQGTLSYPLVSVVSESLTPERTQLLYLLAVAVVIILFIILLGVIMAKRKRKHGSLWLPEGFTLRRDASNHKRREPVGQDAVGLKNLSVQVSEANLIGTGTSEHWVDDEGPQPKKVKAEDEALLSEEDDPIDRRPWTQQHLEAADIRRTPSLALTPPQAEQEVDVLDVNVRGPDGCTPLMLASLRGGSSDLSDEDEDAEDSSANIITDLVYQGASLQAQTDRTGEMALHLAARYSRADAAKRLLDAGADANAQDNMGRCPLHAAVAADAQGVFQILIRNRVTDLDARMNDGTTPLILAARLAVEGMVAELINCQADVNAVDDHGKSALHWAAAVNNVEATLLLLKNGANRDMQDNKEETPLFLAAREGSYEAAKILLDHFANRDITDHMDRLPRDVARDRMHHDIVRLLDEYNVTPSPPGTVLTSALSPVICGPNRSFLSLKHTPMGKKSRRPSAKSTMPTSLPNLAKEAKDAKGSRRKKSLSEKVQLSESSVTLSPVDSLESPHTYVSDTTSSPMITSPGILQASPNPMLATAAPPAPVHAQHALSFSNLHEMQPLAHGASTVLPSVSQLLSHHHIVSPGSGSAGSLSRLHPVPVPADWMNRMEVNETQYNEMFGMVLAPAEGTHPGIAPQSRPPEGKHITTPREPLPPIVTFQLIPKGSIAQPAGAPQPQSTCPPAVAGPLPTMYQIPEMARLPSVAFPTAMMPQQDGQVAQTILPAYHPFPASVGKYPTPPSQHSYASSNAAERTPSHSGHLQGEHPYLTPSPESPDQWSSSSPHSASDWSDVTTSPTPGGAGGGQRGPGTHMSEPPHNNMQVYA
Chain of Pro-neuregulin-1, membrane-bound isoform (Homo sapiens) (Q02297 whole entry, looked up, the tested form may be a part, canonical isoform): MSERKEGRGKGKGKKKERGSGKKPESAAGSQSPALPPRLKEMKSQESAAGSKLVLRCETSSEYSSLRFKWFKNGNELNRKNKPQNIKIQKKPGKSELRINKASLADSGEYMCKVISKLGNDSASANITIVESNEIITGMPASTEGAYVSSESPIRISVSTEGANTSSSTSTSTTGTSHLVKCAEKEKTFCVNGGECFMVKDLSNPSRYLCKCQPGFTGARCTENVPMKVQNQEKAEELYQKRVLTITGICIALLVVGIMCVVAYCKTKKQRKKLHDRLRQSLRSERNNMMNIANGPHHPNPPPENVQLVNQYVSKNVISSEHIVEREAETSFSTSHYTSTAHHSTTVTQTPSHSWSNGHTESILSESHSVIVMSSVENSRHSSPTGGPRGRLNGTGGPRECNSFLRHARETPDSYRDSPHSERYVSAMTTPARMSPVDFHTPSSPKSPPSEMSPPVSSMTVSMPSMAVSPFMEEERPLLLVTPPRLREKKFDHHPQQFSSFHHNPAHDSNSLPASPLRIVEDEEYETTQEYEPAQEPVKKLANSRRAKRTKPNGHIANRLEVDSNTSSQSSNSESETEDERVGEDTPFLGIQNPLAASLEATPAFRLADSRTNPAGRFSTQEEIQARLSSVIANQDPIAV
Chain of Torsin-1A-interacting protein 2 (Homo sapiens) (Q8NFQ8 whole entry, looked up): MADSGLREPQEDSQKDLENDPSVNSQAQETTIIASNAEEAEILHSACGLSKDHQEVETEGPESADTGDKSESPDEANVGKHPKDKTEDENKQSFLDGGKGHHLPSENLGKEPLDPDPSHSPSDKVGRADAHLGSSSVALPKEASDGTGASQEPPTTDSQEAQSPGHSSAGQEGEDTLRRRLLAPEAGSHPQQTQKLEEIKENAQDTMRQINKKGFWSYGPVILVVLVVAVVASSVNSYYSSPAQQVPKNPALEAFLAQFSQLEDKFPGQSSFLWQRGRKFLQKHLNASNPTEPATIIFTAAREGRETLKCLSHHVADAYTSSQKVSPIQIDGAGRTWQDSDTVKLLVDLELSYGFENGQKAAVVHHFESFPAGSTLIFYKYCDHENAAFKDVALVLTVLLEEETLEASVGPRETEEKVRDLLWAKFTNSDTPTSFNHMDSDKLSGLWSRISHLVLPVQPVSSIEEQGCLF

Consider `CCOC(=O)C[C@H]1[C@H](OC(=O)Cc2ccc3c(c2)OCO3)[C@@H](NC(=O)Cc2ccc(OC)cc2)c2cc(OCCCO)ccc2N1C(=O)c1ccc2ccccc2n1`, for which the composite z-score in [1] was -0.362; in experiment [2], 0.401; in experiment [3] it was -0.104; in experiment [4] it was 0.466; in [5], 0.255; in [6], 0.371. The composite z-score in [7] was 0.752; in experiment [9] it was 0.103; in experiment [10], -0.274; in experiment [11], 0.317; in experiment [15], 0.708; in [17] it was -0.137. Besides, the results for the composite z-score in experiment [18], in [19] and in experiment [20] were 0.14, 0.32 and -0.146, respectively. Moreover, the z-score is -3.56 (inactive) in experiment [8]; -2.05 (inactive) in experiment [12]; -1.34 (inactive) in experiment [13]; 0.758 (inactive) in [14]; 2.08 (inactive) in experiment [16].

With `CC(CO)N1C(=O)[C@@H]2[C@H]3C(=O)OCC=C[C@H]3OC23C=CCN(CCN2CCOCC2)C(=O)[C@@H]13` (stereo not given in full), the composite z-score in experiment [1] was -0.979; in [2], -0.0708; in [3], -0.203; in [4] it was -0.362; in experiment [5] it was -0.256; in [6], -0.718. Besides, the composite z-score in experiment [7] is 0.284; in experiment [9], -0.0558; in experiment [10], -0.539; in experiment [11] it was 0.658; in experiment [15], -0.986; in experiment [17], -0.33. Moreover, the composite z-score in [18] was 0.169; in experiment [19], 0.0282; in [20], -0.0828. Also, the z-score in experiment [8] is 1.03 (inactive); in [12], -0.792 (inactive); in [13], -0.968 (inactive); in experiment [14] it was -0.268 (inactive); in experiment [16], -0.909 (inactive).

`O=c1n(-c2ccccc2)c(=O)n2n1CC(COc1ccccc1)=C([C@H](O)CCc1ccccc1)[C@@H]2CO`: the composite z-score in experiment [1] was -0.333; in experiment [2] it was -0.0765; in experiment [3] it was -0.141; in [4] it was 0.265; in [5] it was 0.094; in experiment [6], -0.153. Also, the composite z-score in experiment [7] was 0.0463; in [9], 0.0915; in [10], -0.318; in [11] it was 0.17; in experiment [15], -0.173; in experiment [17], -0.153. Also, the composite z-score in experiment [18] was 0.701; in [19] it was -0.196; in [20], -0.08. The z-score was -2.53 (inactive) in experiment [8]; -1.33 (inactive) in experiment [12]; -1.79 (inactive) in experiment [13]; -0.868 (inactive) in [14]; 2.68 (inactive) in [16].

Regarding `CC1CC/C=C\[C@H]2OC34C=CCN(c5ccc(Cl)cc5)C(=O)[C@H]3N(CCCCCO)C(=O)[C@]4(C)C2C(=O)O1` (stereo not given in full), the composite z-score in experiment [1] is 0.124; in experiment [2] it was -0.673; in [3], -0.16; in experiment [4], -1.26; in experiment [5], -1.01; in experiment [6], 0.332. Also, the composite z-score is 0.429 in experiment [7]; -0.999 in experiment [9]; -0.0994 in experiment [10]; -0.318 in [11]; -1 in [15]; -0.233 in experiment [17]. The composite z-score is -1.33 in experiment [18], -0.394 in [19] and -0.302 in [20]. For the same molecule, the z-score was 0.581 (inactive) in experiment [8]; 0.184 (inactive) in experiment [12]; 0.177 (inactive) in experiment [13]; -0.166 (inactive) in [14]; -0.367 (inactive) in [16].

Regarding `CN(C)CCCNC(=O)[C@@H]1c2ccccc2C(=O)N(Cc2ccccc2Cl)[C@H]1c1ccc(CO)cc1`, the composite z-score was -0.126 in experiment [1]; 0.542 in [2]; -0.19 in experiment [3]; 0.069 in experiment [4]; -0.243 in experiment [5]; 0.261 in experiment [6]. In addition, the composite z-score in experiment [7] was -0.0724; in experiment [9], -0.177; in [10] it was -0.19; in experiment [11], 0.226; in experiment [15] it was 2.25; in [17], -0.295. Also, the composite z-score is -0.611 in experiment [18], -0.247 in [19] and 0.0733 in experiment [20]. Besides, the z-score in experiment [8] is -1.96 (inactive); in experiment [12], -0.34 (inactive); in experiment [13] it was -1.32 (inactive); in experiment [14], -1.04 (inactive); in [16] it was 0.596 (inactive).

The values are drawn from PubChem BioAssay.
